Shown are actives, neighbours in structure and some others; about 18% of the full set was active somewhere.
IL-1B inflam inh – inflammasome signaling inhibition, IL-1 beta readout; THP-1 LPS/ATP IL-1B secretion, AlphaLISA, 16 h; hits give low values; activity change, % at 57.5 µM; 4.7% of 360,000 active; in the data active means activity change below about -50%; inconclusive means mostly about -30% to -49%
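THP-1 cells pretreated 1 hr with compounds (up to 57.5 uM final), then stimulated with LPS (250 ng/mL final) plus ATP (1.25 mM final); secreted IL-1B measured by AlphaLISA after 16 hr, decreased signal indicating inhibition.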
CtBP-E1A blk – CtBP/E1A binding inhibition. AlphaScreen GST-E1A/His-CtBP binding, 1536-well; hits give low values. activity change, % (concentration not given with the values). 0.49% of 340,000 active. AID 651724; in the data active means activity change below about -65%; inconclusive means mostly about -30% to -63%
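AlphaScreen with 125 nM GST-E1A and 125 nM His-CtBP (5X stocks) in Tris pH 8.0, 300 mM NaCl, BSA, Tween 20, TCEP. Compounds preincubated 2 h at 37 deg C, then glutathione donor/nickel acceptor beads added for 1 h at 37 deg C in dark.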
DT40 TDP1 no CPT – qHTS for Inhibitors of human tyrosyl-DNA phosphodiesterase 1 (TDP1): qHTS in cells in absence of CPT; 15% of 420,000 active; Potency, µM (top dose mostly 46.2 µM), hits mostly inhibitors; AID 686978, 2013; DT40 Tdp1-/- hTDP1 cells, no CPT, ATP luminescence, 48 h; further: nearly all actives have a fitted effect of over 55% in size
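Stably hTDP1-transfected Tdp1-null chicken DT40 cells were treated with library compounds minus camptothecin and grown for at least 48 hr at 37 °C, after which cellular ATP was quantified by luminescence.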
TDP1 block – inhibitors of human tyrosyl-DNA phosphodiesterase TDP1; Q9NUW8; recombinant TDP1, AlphaScreen DNA substrate cleavage; Potency, µM (series often up to 130 µM), most hits filed as inhibitors; 0.28% of 350,000 active; further: nearly all actives have a fitted effect of over 40% in size
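Enzyme-compound mixtures sat 15 min at room temperature, followed by a 5 min reaction with 15 nM final substrate and 10 min with AlphaScreen beads. Recombinant human Tdp1 was used at 1 nM final.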
Six1-Eya2 inh – inhibitors of human Six1/Eya2 interaction; 0.56% of 360,000 active; activity change, % (no concentration beside the values); AID 651725; AlphaScreen GST-Six1/His-Eya2 binding, biochemical; hits give low values; in the data active means activity change below about -65%; inconclusive means mostly about -30% to -63%
Target sequence (O00167 whole entry, looked up): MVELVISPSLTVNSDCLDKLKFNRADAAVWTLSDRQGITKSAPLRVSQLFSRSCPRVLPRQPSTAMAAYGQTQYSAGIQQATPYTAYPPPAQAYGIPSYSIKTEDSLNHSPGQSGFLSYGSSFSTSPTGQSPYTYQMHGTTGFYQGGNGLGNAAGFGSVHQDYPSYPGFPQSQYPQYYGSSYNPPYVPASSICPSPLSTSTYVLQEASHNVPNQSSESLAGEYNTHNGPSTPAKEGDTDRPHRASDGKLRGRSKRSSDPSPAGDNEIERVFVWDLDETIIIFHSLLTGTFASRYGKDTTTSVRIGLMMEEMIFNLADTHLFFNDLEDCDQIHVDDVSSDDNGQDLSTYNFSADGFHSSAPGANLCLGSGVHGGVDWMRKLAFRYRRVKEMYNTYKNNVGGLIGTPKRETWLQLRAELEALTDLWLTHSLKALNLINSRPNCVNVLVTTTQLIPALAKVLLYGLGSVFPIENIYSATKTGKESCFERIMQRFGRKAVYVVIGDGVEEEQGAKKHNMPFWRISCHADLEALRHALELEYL
Target sequence (Q15475 whole entry, looked up): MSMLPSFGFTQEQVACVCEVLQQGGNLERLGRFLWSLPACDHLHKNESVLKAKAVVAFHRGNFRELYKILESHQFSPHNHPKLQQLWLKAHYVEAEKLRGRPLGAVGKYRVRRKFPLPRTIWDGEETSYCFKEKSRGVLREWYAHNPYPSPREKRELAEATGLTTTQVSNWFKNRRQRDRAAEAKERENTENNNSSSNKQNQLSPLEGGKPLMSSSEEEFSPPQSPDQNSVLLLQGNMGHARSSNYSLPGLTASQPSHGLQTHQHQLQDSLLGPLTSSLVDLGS
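AlphaScreen luminescence read after one hour at 37 °C in darkness. Pin-transferred compounds met GST-Six1 and His-Eya2 protein (5X stock 250 nM/500 nM) plus glutathione donor and Ni-chelate acceptor beads (5X, 50 ug/mL).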
TDP1 cell CPT – growth inhibition of DT40 Tdp1-/-;hTDP1 cells with camptothecin (screen for TDP1 inhibitors) | chicken DT40 Tdp1-/-;hTDP1 cells + 20 nM CPT, ATP luminescence, 48 h | Potency, µM (top dose mostly 46.2 µM), actives largely listed as inhibitors | 12% of 420,000 active; further: nearly all actives have a fitted effect of over 55% in size
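Chicken DT40 Tdp1-/- cells complemented with human TDP1, 400 cells/well, exposed to compounds plus 20 nM camptothecin for at least 48 h at 37 C; viability read as ATP content by CellTiter-Glo luminescence.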
Hits are given with their value; n = inactive; u = inconclusive; x = no result shown. Unless noted, the call rests on the fitted dose curve; in most records, active means well fitted curve in the direction sought with a large enough effect; inconclusive means small, poorly fitted or top-dose-only effect, or another doubt; inactive means no such curve, though single readings can be large; an effect the other way counts as inactive or inconclusive.

SMILES	IL-1B inflam inh	CtBP-E1A blk	DT40 TDP1 no CPT	TDP1 block	Six1-Eya2 inh	TDP1 cell CPT
COc1cc2c(cc1NC(=O)C(C)Oc1ccccc1)oc1ccccc12 (stereo not given)	x	x	u	n	x	15µM
COc1ccccc1CNC(=O)c1ccc2c(c1)N(Cc1c(F)cccc1Cl)C(=O)CS2	x	x	u	n	x	u
c1ccc(-c2cc3ncc4c(n3n2)-c2ccccc2OC4)cc1	x	x	n	n	x	n
COc1ccc(NC(=O)CC2C(=O)N(c3ccc(Cl)cc3)C(=S)N2CCc2ccncc2)cc1 (stereo not given)	n	n	u	n	n	u
O=C(/C=C/c1ccc(F)cc1)Nc1cc(S(=O)(=O)N2CCOCC2)ccc1N1CCOCC1	n	n	n	x	n	n
CCn1c(SCC(=O)O)nnc1C1CCCCC1	n	n	n	n	n	n
CC1(C)CC(CC(=O)Nc2ccc([N+](=O)[O-])cc2)C(=O)O1 (stereo not given)	n	n	n	n	n	n
O=C(Cc1ccc(Cl)cc1)NN1C(=O)c2ccccc2C1=O	n	n	n	n	n	u
CC(=O)c1cccc(-c2ccc3c(c2)C(C)(Cc2ccccc2F)C(=O)N3)c1 (stereo not given)	n	n	18µM	x	n	26µM
COC(=O)[C@]1(C)N[C@H](c2ccc(-c3ccc(Cl)c(Cl)c3)c(OC)c2)[C@@H]2C(=O)N(C)C(=O)[C@@H]21	n	n	7.31µM	x	n	9.2µM
Cc1ccc(C)c(CN2C(=O)c3ccccc3S(=O)c3ccc(C(=O)N4CCC(C)CC4)cc32)c1 (stereo not given)	x	x	23µM	n	x	u
Cc1nc2nc(SCc3ccccc3)nn2c(C)c1C	n	x	u	n	n	u
COc1cc(OC)cc(-c2c(-c3cccs3)c3cc(-c4ccc(C(N)=O)cc4)ccc3n2C)c1	n	x	16µM	n	n	u
CCCCN(C)C(=O)CCC(=O)NNc1nc2ccccc2c2nc(C)nn12	n	n	n	n	n	n
O/N=C/c1ccc(-c2cc(Cl)ccc2Cl)o1	n	n	n	n	n	n
COc1ccc(OC)c(S(=O)(=O)N2CCC(C(=O)Nc3cccc(C)c3C)CC2)c1	n	n	n	n	n	n
Cc1ccc2nc(Cl)c3cc(C(=O)N4CCCCC4)sc3c2c1	x	x	n	n	x	u
O=C(CSc1nc2nn(-c3ccccc3)c(=O)c-2c2n1CCCCC2)Nc1ccccc1[N+](=O)[O-]	n	n	u	n	u	21µM
CC1CCCN(CCCNC(=O)c2ccc3c(c2)N(Cc2cccc(Cl)c2)C(=O)c2ccccc2S3(=O)=O)C1 (stereo not given)	x	x	5.8µM	n	x	6.5µM
CCN1CCN(S(=O)(=O)c2ccc(Cl)c(C(=O)N(C)Cc3ccc(C(C)(C)C)cc3)c2)CC1	n	n	12µM	x	n	u
O=C(CCCc1nc(-c2ccc(Cl)cc2)no1)NCc1ccco1	x	x	11.6µM	n	x	7.31µM
CC(C)C[C@H]1CN([C@@H](Cc2ccccc2)CN2CCC[C@@H]2CN2C(=O)C(=O)NC[C@@H]2Cc2ccc(O)cc2)C(=O)C(=O)N1CC1CCCCCC1	n	n	u	x	n	u
OC(CNCCc1ccc(Cl)cc1)COc1ccc2ccccc2c1 (stereo not given)	-106.0	n	u	n	n	u
O=C(Cn1nnc(-c2cccs2)n1)OC1CCCCC1	n	n	n	n	n	n
COc1ccc(/C=C/c2c(-c3ccc(OC)cc3)oc3ccc(-c4ccc(OC)cc4)cc23)cc1	n	n	n	x	n	n
SMILES	IL-1B inflam inh	CtBP-E1A blk	DT40 TDP1 no CPT	TDP1 block	Six1-Eya2 inh	TDP1 cell CPT
O=C(CSC1=Nc2ccccc2N=C(c2ccc(F)cc2)C1)Nc1ccc(Cl)cc1	x	x	25.9µM	n	x	20.6µM
O=C(NC1CCCCC1)C(c1cccs1)N(Cc1cccs1)C(=O)c1cccs1 (stereo not given)	-66	n	16µM	n	n	18µM
CCN1C(=NCCOC)N[C@@H](CCc2ccccc2)[C@H](C(=O)OC)[C@H]1C	n	n	n	x	n	n
CSc1ncc(Cl)c(C(=O)Nc2ccc(S(=O)(=O)N3CCC(C)CC3)cc2)n1	x	x	23.1µM	n	x	23.1µM
O=C(CC1c2cc(F)ccc2C=C(c2ccsc2)N1c1ccc(C#CCCO)cc1)c1ccco1 (stereo not given)	n	n	21µM	x	n	u
O=C(Nc1ccc2c(c1)OCO2)N1CCN(c2ncc(C(F)(F)F)cc2Cl)CC1	-60.5	n	11.6µM	n	n	20.6µM
c1ccc2c(c1)Sc1ccccc1N2CCN1CCCC1	x	x	u	n	x	u
COC(=O)c1nn(-c2ccccc2)c2nnc(Cc3ccc(C)cc3)c(=O)n12	n	n	n	n	n	n
CCN(CC)C(=O)CSc1cn(CC(=O)N2CCCCCC2)c2ccccc12	x	x	n	n	x	u
CCOc1ccc2oc(C(=O)N3CCCN(C)CC3)c(C)c2c1	n	n	u	n	n	n
CCC(=O)O/N=C(\N)c1ccc(Oc2cc(C)c(Cl)c(C)c2)c([N+](=O)[O-])c1	n	n	u	n	n	n
CCN(C(=O)CSc1nc2ccccc2n1CC(=O)Nc1ccc(F)cc1F)c1ccccc1	x	x	15µM	n	x	23µM
COc1cc(NC(=S)N2CCN(CCO)CC2)c(OC)cc1Cl	n	n	n	n	n	n
COc1cc2ncc(C(=O)c3ccc(C)cc3)c(N3CCCCC3)c2cc1OC	x	x	12µM	n	x	12µM
O=C(Cc1ccc([N+](=O)[O-])cc1)OCc1ccc([N+](=O)[O-])cc1	n	n	n	n	n	n
O=C(CSc1nc2ccccc2s1)N/N=C/c1cc([N+](=O)[O-])ccc1O	n	-68	u	n	u	u
CCN(C1CCCCC1)S(=O)(=O)c1cc(C)ccc1OC	n	n	18µM	n	n	u
COc1cc(OC)cc(C(=O)/C=C2\Sc3ccccc3N2C)c1	n	n	n	x	n	n
C#CCOn1c(-n2nc(C)cc2C)nc2ccccc2c1=O	n	n	u	x	n	n
COc1ccccc1NC(=O)c1ccc(NC2=NC3CS(=O)(=O)CC3S2)cc1 (stereo not given)	n	n	n	x	n	n
CC(=O)C1=C(C)OC2(O)c3ccccc3C(=O)C12O (stereo not given)	n	x	18.4µM	n	n	u
CCOC(=O)c1cc(C#N)c(SCc2ccc(C#N)cc2)nc1C	n	n	n	n	n	n
O=C(O)CC(NC(=O)CCC1CCCCC1)c1cc([N+](=O)[O-])ccc1Cl (stereo not given)	n	n	n	n	n	n
Cc1ccccc1-n1cc(C(=O)c2cc(Cl)ccc2O)cc(C#N)c1=O	n	n	11.6µM	n	n	u
O=C(/C=C1\C(=O)Nc2ccccc21)/C=C1\C(=O)Nc2ccccc21	n	n	1.8µM	n	n	1.5µM
CCSc1nsc(NC(=O)Nc2cccc(OC)c2)n1	-97.3	n	u	x	n	u
CC(=O)c1ccc(NC(=O)COc2ccccc2C(=O)Nc2ccc(C)cn2)cc1	n	x	u	n	n	n
Cn1c(=O)c2c(nc(Cl)n2CCOc2ccccc2)n(C)c1=O	n	n	u	n	n	u
